Screens deposited in PubChem by several laboratories.
The list is not random: actives were taken first. Their share in the collection is about 3.6%.
VHR inh abs: blocks human VHR1 dual specificity phosphatase; recombinant VHR phosphatase, pNPP absorbance; AID 1654; 0.52% of 290,000 active; inhibition, % at 13.3 µM; P51452; in the data active = inhibition above about 50%
Target sequence (P51452 whole entry, looked up): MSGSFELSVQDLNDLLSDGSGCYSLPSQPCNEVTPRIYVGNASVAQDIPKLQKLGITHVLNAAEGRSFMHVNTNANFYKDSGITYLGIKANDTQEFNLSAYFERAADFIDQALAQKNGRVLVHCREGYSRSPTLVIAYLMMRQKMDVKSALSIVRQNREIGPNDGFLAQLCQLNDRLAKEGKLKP
FBA Mtb inh: inhibitors of M. tuberculosis fructose-bisphosphate aldolase | P9WQA3 | purified M. tuberculosis FBA, fluorescence read-out | inhibition, % at 1 µM | 2.3% of 360,000 active | AID 588726
Target sequence (P9WQA3 whole entry, looked up): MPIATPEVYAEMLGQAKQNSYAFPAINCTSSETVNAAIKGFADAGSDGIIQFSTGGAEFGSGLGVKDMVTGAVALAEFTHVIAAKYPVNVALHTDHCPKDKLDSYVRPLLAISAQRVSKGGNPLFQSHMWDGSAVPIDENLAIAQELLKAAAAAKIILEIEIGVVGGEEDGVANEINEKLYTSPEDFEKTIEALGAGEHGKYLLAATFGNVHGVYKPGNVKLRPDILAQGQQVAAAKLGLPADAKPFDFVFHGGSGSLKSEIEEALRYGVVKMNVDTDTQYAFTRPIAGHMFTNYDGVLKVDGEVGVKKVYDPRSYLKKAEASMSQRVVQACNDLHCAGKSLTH
Mtb betalactam: beta-lactam sensitization of Mtb H37Rv | inhibition, % at 25 µM | M. tuberculosis H37Rv growth with meropenem, percent inhibition | AID 434955 | 0.27% of 330,000 active; call rule not given here;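 note: growth measured after seven days incubation then overnight dye step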
GDH-TPI counter-1: inhibits GDH-TPI coupling enzymes, artifact for Mtb FBA screen. inhibition, % at 4.8 µM. 1.2% of 360,000 active. GDH-TPI coupled enzyme counterscreen, NADH absorbance. AID 588335; in the data active = inhibition above about 30%
Mtb hypoxia inh: Mtb hypoxia fluorescent reporter inhibition; fluorescence inhibition, % (no concentration beside the values); AID 1159583; M. tuberculosis hypoxia-regulated fluorescent reporter, fluorescence; 0.1% of 300,000 active; in the data active = fluorescence inhibition mostly above about 23%, no sharp cut-off; inactive = mostly below about 17%
Mtb FBA confirm: confirmation of M. tuberculosis fructose-bisphosphate aldolase inhibitors | purified M. tuberculosis FBA, fluorescence read-out | inhibition, % at 1 µM | 78% of 5,600 active | shares compounds with FBA Mtb inh | AID 651616
GDH-TPI counter-2: GDH-TPI inhibition counter-screen for FBA inhibitors; shares compounds with FBA Mtb inh; GDH-TPI coupled enzyme counterscreen, fluorescence; inhibition, % at 1 µM; 81% of 5,600 active; in the data active = inhibition above about 10%
Each line names hits and unclear results; the compound was inactive in the other large screens (follow-up assays come after a bar, where shown). Cut-off read from the data, not from the text of the source, unless noted: active = inhibition above about 27%; inactive = the rest.

CCC(=O)Nc1nnc(/C=C/c2ccccc2)s1	FBA Mtb inh 33, GDH-TPI counter-1 31 | Mtb FBA confirm 124 | GDH-TPI counter-2 103
CC1CCCN(S(=O)(=O)c2cccc(-c3cn4cccnc4n3)c2)C1 (stereo not given)	FBA Mtb inh 75 | Mtb FBA confirm 122 | GDH-TPI counter-2 139
CCCc1cc(=O)oc2cc(C)cc(OCC(=O)NC3CC3)c12	FBA Mtb inh 93 | Mtb FBA confirm inactive | GDH-TPI counter-2 inactive
COc1ccc2oc(=O)c(-c3nc(C)cs3)cc2c1	FBA Mtb inh 35, Mtb betalactam inconclusive | Mtb FBA confirm 111 | GDH-TPI counter-2 78
O=C(COc1ccc2c3c(c(=O)oc2c1)CCCC3)NCCCN1CCOCC1	FBA Mtb inh 29 | Mtb FBA confirm 89 | GDH-TPI counter-2 64
CCC(C)C(NC(=O)CCCNC(=O)CCC(=O)OC1O[C@H]2OC3(C)CC[C@H]4[C@H](C)CCC(C1C)C24OO3)C(=O)O (stereo not given in full)	none (no result: Mtb hypoxia inh)
CC1=CC=CC2=NC(=O)CC(C)(C(=O)N(CC(=O)NC3CCCC3)c3ccc(F)cc3)N12 (stereo not given)	FBA Mtb inh 95 | Mtb FBA confirm active | GDH-TPI counter-2 active
Cc1cc(OCC(=O)NC2CC2)c2c(C)c(C)c(=O)oc2c1	FBA Mtb inh 76 | Mtb FBA confirm 53 | GDH-TPI counter-2 45
CCN1c2ccccc2-c2nc3ccccc3n2C1c1cccnc1 (stereo not given)	FBA Mtb inh 68.1 | Mtb FBA confirm 96.5 | GDH-TPI counter-2 83.7
CCCCOC(=O)Nc1nnc(/C=C/c2ccc(OC)cc2)s1	none
CC1=CC=CC2=NC(=O)CC(C)(C(=O)N(CC(=O)NC3CCCC3)c3ccccc3C)N12 (stereo not given)	FBA Mtb inh 110 | Mtb FBA confirm 121 | GDH-TPI counter-2 95
O=c1[nH]c(NCCO)nc2c1C1(CCCCC1)Cc1ccccc1-2	FBA Mtb inh 98 (no result: Mtb hypoxia inh) | Mtb FBA confirm inactive | GDH-TPI counter-2 inactive
CCCN1CCN(CCCNC(=O)c2cc3c(=O)[nH]c4ccccc4c3s2)CC1	FBA Mtb inh 46.8 | Mtb FBA confirm 91.1 | GDH-TPI counter-2 76.1
CC(C)C(CN(N=O)C(Cc1ccccc1)CN(C)N=O)N(CCc1ccccc1)N=O (stereo not given)	none (no result: VHR inh abs, FBA Mtb inh, Mtb betalactam, GDH-TPI counter-1)
COc1ccc2cc(C(=O)C3CCCN(C(=O)c4cnccn4)C3)ccc2c1 (stereo not given)	FBA Mtb inh 88.5 | Mtb FBA confirm 54.9 | GDH-TPI counter-2 45.2
CCOC(=O)c1cccc(-n2cccc2C=C2NC(=O)N(CC(=O)O)C2=O)c1	none (no result: VHR inh abs, FBA Mtb inh, Mtb betalactam, GDH-TPI counter-1)
O=C(c1ccc2ccccc2c1)C1CCCN(C(=O)c2cnccn2)C1 (stereo not given)	none
C=C(C)C1CC=C(C)C(=NNC(=O)CCCNc2cccc(C)c2)C1 (stereo not given)	none (no result: VHR inh abs, FBA Mtb inh, Mtb betalactam, GDH-TPI counter-1)
CCN1C(=O)CSc2ccc(C(=O)NCc3ccccc3OC)cc21	none
O=C(CC1CC=CCCC(Cc2ccc(F)cc2)C(=O)OCC(Cc2ccccc2)NC1=O)NCCO (stereo not given)	none (no result: VHR inh abs, FBA Mtb inh, Mtb betalactam, GDH-TPI counter-1)
Cc1ccccc1NC(=O)C1CC(Cl)=CCC1C(=O)O (stereo not given)	none
C#CCOCCOCCOCCNc1nc(N2CCN(C(=O)C(CCC(=O)O)n3cc(C(N)Cc4ccc(O)cc4)nn3)CC2)nc(N2CCN(C(=O)C(CCC(=O)O)n3cc(C(N)Cc4ccc(O)cc4)nn3)CC2)n1 (stereo not given)	none (no result: VHR inh abs, FBA Mtb inh, Mtb betalactam, GDH-TPI counter-1)
N#CC(=NO)c1nc2ccccc2s1	none (no result: VHR inh abs, FBA Mtb inh, Mtb betalactam, GDH-TPI counter-1)
Clc1ccccc1CN1CCN(N=Cc2ccncc2)CC1	none (no result: VHR inh abs, FBA Mtb inh, Mtb betalactam, GDH-TPI counter-1)
CCCc1cc(=O)oc2cc(C)cc(OCC(=O)N3CCC(C(N)=O)CC3)c12	FBA Mtb inh 39 (no result: Mtb hypoxia inh) | Mtb FBA confirm 85 | GDH-TPI counter-2 81
C=CCCC(Cc1ccc(F)cc1)C(=O)OCC1CCCN1C(=O)C(CC=C)CC(=O)NCCO (stereo not given)	none (no result: VHR inh abs, FBA Mtb inh, Mtb betalactam, GDH-TPI counter-1)
Cn1cc(C(=O)N2CCC3(CC2)OCCO3)c2c3ccccc3n(C)c2c1=O	FBA Mtb inh 40 | Mtb FBA confirm 79 | GDH-TPI counter-2 59
CSc1ccc(/C=C/C(=O)OCC(=O)NCC2CCCO2)cc1 (stereo not given)	FBA Mtb inh 45.2 (no result: VHR inh abs) | Mtb FBA confirm 52.7 | GDH-TPI counter-2 49.3
Cc1ccc(/C=N/Nc2ccc3c(C(F)(F)F)cc(C(F)(F)F)nc3n2)cc1	none (no result: Mtb hypoxia inh)
O=C(COc1ccc2c3c(c(=O)oc2c1)CCCC3)NCCN1CCOCC1	FBA Mtb inh 48 | Mtb FBA confirm inactive | GDH-TPI counter-2 inactive
COc1ccc(NCC(=O)NN=CC2CCCCC2)cc1	none (no result: VHR inh abs, FBA Mtb inh, Mtb betalactam, GDH-TPI counter-1)
CNC(=S)NN=Cc1c2ccccc2c(Cl)c2ccccc12	none (no result: VHR inh abs, FBA Mtb inh, Mtb betalactam, GDH-TPI counter-1)
COC(CNC(=O)c1cccc(-n2c(=S)[nH]c3cc(Cl)ccc3c2=O)c1)OC	FBA Mtb inh 68 | Mtb FBA confirm active | GDH-TPI counter-2 159
Cc1ccnn1-c1ccc(C(=O)NCc2ccccc2CN2CCOCC2)cc1	FBA Mtb inh 58.2 (no result: VHR inh abs) | Mtb FBA confirm active | GDH-TPI counter-2 active
CCN(Cc1ccccc1)c1ccc(C=NN=C(N)N)cc1	none (no result: VHR inh abs, FBA Mtb inh, Mtb betalactam, GDH-TPI counter-1)
CC(=O)Nc1ccc(-c2ccccc2)s1	none (no result: Mtb hypoxia inh)
O=C(O)CCCCCN1C(=O)/C(=C\c2ccncc2)SC1=S	none
CC1=C(C)C(=NOC(=O)c2cccc([N+](=O)[O-])c2)C=CC1=O	none (no result: VHR inh abs, FBA Mtb inh, Mtb betalactam, GDH-TPI counter-1)
CC(=O)Nc1c(-c2ccc3ccccc3c2)nc2ccccn12	FBA Mtb inh 59 | Mtb FBA confirm 41 | GDH-TPI counter-2 30
CNCc1cc(Cl)cc(OC)c1OC(C)C	FBA Mtb inh 65 (no result: Mtb betalactam) | Mtb FBA confirm 79 | GDH-TPI counter-2 86
O=C(NN1C(=O)C2C3C=CC(C3)C2C1=O)c1ccccc1 (stereo not given)	FBA Mtb inh 77 | Mtb FBA confirm inactive | GDH-TPI counter-2 inactive
O=C(Cc1ccccc1)Nc1ccc(-c2nnc(-c3ccco3)o2)cc1	FBA Mtb inh 51 (no result: Mtb hypoxia inh) | Mtb FBA confirm active | GDH-TPI counter-2 151
O=C(COC(=O)/C=C/c1ccc(Cl)c(Cl)c1)NC1CCS(=O)(=O)C1 (stereo not given)	none (no result: VHR inh abs)
Cc1coc2c1c(C)cc1oc(=O)c(CC(=O)N[C@@H](C)C(=O)O)c(C)c12	FBA Mtb inh 37.6 | Mtb FBA confirm active | GDH-TPI counter-2 active
CCCCn1nc(C(=O)NC(CCSC)c2nc3ccccc3[nH]2)c2ccccc2c1=O (stereo not given)	none (no result: VHR inh abs, FBA Mtb inh, Mtb betalactam, GDH-TPI counter-1)
CCC(C)Nc1nc(N)c([N+](=O)[O-])c(Nc2cc(OC)ccc2OC)n1 (stereo not given)	none
O=C(COc1ccc2c(c1)C(=O)CC1(CCCCC1)O2)NCc1ccccc1	FBA Mtb inh 36 | Mtb FBA confirm 62 | GDH-TPI counter-2 48
CC1CN(C(=NS(=O)(=O)c2ccccc2)c2ccccc2)CC(C)O1 (stereo not given)	none (no result: VHR inh abs, FBA Mtb inh, Mtb betalactam, GDH-TPI counter-1)
